Assay results published in PubChem BioAssay (NCI).
Several values for one entry are separate records, joined by “and”; a condition that tells them apart may be missing. Equal values may be shown once. The panel holds about 79,000 compounds, 15% with a hit somewhere; the sample as a whole holds those more often. Unmarked numbers belong to inactive results. Activity calls are given as the source filed them. Rule as the data show it: active = growth inhibition above about 70%; inactive = the rest.

What was measured:
[1] = NCI Yeast Anticancer Drug Screen. Data for the rad50 strain (AID 155);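 also: 0% = growth of vehicle-only cultures of the same strain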; conditions: S. cerevisiae rad50 strain growth inhibition; at 50.0 µM; hits give high values
How it was run: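 A DNA repair-deficient yeast mutant serves as the test organism; compound-induced growth inhibition is calculated against vehicle-treated cells.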

[2] = NCI Yeast Anticancer Drug Screen. Data for the mec2-1 strain (AID 157); conditions: S. cerevisiae mec2-1 strain, at 50.0 µM, hits give high values
How it was run: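 Growth inhibition is read against vehicle-treated controls after compound exposure of the mec2-1 yeast strain, which is defective in DNA damage repair or cell cycle control.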

[3] = NCI Yeast Anticancer Drug Screen. Data for the sgs1 mgt1 strain (AID 161);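 also: 0% = growth of cultures given vehicle only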; conditions: S. cerevisiae sgs1 mgt1 strain, at 50.0 µM, hits give high values
How it was run: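 Yeast cells carrying a defined DNA-repair defect were exposed to test compounds. Growth inhibition was measured relative to vehicle-treated controls.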

[4] = NCI Yeast Anticancer Drug Screen. Data for the cln2 rad14 strain (AID 165);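 also: 0% = growth equal to vehicle treated cultures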; conditions: S. cerevisiae cln2 rad14 strain, at 50.0 µM, hits give high values
How it was run: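 Growth inhibition, relative to vehicle-treated controls, is the read-out. The test organism is a yeast strain with defined genetic alterations, cln2 rad14.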

[5] = NCI Yeast Anticancer Drug Screen. Data for the bub3 strain (AID 167); conditions: S. cerevisiae bub3 mutant strain, at 50.0 µM, hits give high values
How it was run: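 Inhibition values come from growth of compound-treated mutant yeast normalised to vehicle-treated controls.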

[6] = NCI Yeast Anticancer Drug Screen. Data for the mlh1 rad18 strain (AID 175); conditions: S. cerevisiae mlh1 rad18 strain growth inhibition; at 50.0 µM; hits give high values
How it was run: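 Cells of a genetically altered yeast strain, deficient in DNA damage repair, were treated with compound. Their growth was then compared with that of vehicle-treated cultures to give inhibition.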

SMILES	growth inhibition [1]	growth inhibition [2]	growth inhibition [3]	growth inhibition [4]	growth inhibition [5]	growth inhibition [6]
Cc1ccc(S(=O)(=O)NNP(Br)(c2ccccc2)(c2ccccc2)c2ccccc2)cc1	26.3%	-1.1%	5.7%	-0.75%	5.35%	12.4%
CCCCC(CC)C(=O)NC(N)=O (centres undefined)	6.7%	-20.1%	-5.35%	-22.4%	-12.2%	4.1%
O.O.[NH-]C1CCCCC1[NH-].[Pt+2] (centres undefined)	19.6%	33.6%	6.25%	-5.95%	3.05%	44.2%
CCOC(=O)C(Br)C(C)Br (centres undefined)	-13.4%	-39.5%	-23.1%	7.1%	-9.65%	-22.5%
O=P(c1ccccc1)(c1ccccc1)c1ccccc1.O=P(c1ccccc1)(c1ccccc1)c1ccccc1.O=P(c1ccccc1)(c1ccccc1)c1ccccc1.O=P(c1ccccc1)(c1ccccc1)c1ccccc1.[Co+2].[O-][Cl+3]([O-])([O-])O	22.7%	3.45%	17.9%	20.9%	13.8%	16.3%
CC(Cc1ccccc1)NC(=O)/C=C/C(=O)O (centres undefined)	5.9%	4.25%	9.6%	-6.95%	36.8%	11.9%
CP1(=O)CCC23CCCCC21O3 (centres undefined)	7.9%	-34.8%	-2.3%	-20.8%	11.7%	-4.25%
O=[Te]=O	20.4%	-8.15%	17.4%	5%	5.55%	11.4%
NP(=S)(Oc1ccc(Cl)cc1)Oc1ccc(Cl)cc1	96.8% (active)	65.1%	97.7% (active)	60.7%	49.3%	91.5% (active)
CNC(=O)O/N=C/c1cccc(/C=N/OC(=O)NC)c1	-0.1%	14.3%	3.35%	49.5%	28.8%	11.2%
O=C(N/N=C/c1cc(Br)cc(Br)c1[O-])c1ccccc1O.O=C(N/N=C/c1cc(Br)cc(Br)c1[O-])c1ccccc1O.[Fe+2]	20.4%	21.7%	52%	-34.8%	34.4%	43.8%
CC1(C)N=C(N)N=C(N)N1c1ccc(CCc2ccc(S(=O)(=O)F)c(Cl)c2)c(Cl)c1	99.2% (active)	99.7% (active)	99.8% (active)	98.7% (active)	99.2% (active)	99.7% (active)
CNC(=O)Oc1ccccc1C(N)=O	10.4%	-1.8%	-14.8%	-46.8%	-4.55%	7.3%
CC(C)OC(N)=O	-2.35%	-24.9%	29.2%	13.6%	-21%	-6.85%
NC(=O)/C=C/C(=O)O	19%	9.75%	10.5%	-8.25%	11%	14%
COc1cc2c(c(Oc3ccc(C)cc3)c1)CN(C)CC2	32.4%	19.3%	47.9%	39.7%	63.6%	58.8%
C=C(C)C(=O)OCC12CCC(C)=CC1OC1C(=O)C(OC(=O)C(=C)C)C2(C)C12CO2 (centres undefined)	8.55%	19.9%	-1.15%	2.75%	-10.1%	-34%
C1CN(P(N2CCOCC2)N2CCOCC2)CCO1	-17.6%	-70.3%	-9.25%	18.1%	-10.4%	-28.4%
NC(=S)c1cc(N(CCCl)CCCl)c([N+](=O)[O-])cc1[N+](=O)[O-]	22.4%	-0.25%	8.85%	8.85%	-11.6%	-22.5%
C[N+]1(CCCl)CCc2cc([N+](=O)[O-])ccc2C1 (centres undefined)	-25.1%	-84.7%	-24.9%	-16.1%	-12.6%	-9.8%
CCCCCC[C@@H](O)[C@@H]1C2=C(C[C@H]([C@H](O)[C@@H]3CC=CC(=O)O3)CC3=C(C(=O)OC3=O)[C@@H]1O)C(=O)OC2=O	20.6%	2.75%	26.7%	9.5%	16.7%	19.6%
CC1=NN(c2cccc(S(=O)(=O)O)c2)C(=O)C1N=Nc1cc(Cl)cc(S(=O)(=O)O)c1O.O.[Cr] (centres undefined)	-19.4%	-25.1%	3.1%	-0.7%	8.35%	9.35%

SMILES	growth inhibition [1]	growth inhibition [2]	growth inhibition [3]	growth inhibition [4]	growth inhibition [5]	growth inhibition [6]
CC(C)(C)C1=C(Br)C(F)(C(C)(C)C)OP1(=O)c1ccccc1 (centres undefined)	88.7% (active)	92.3% (active)	90.5% (active)	90.5% (active)	90% (active)	91.6% (active)
CC(=O)[O][Pb]([CH3])([CH3])[CH3]	-28%	-35.9%	-12.4%	6.7%	-55.5%	-20.8%
[Br][Hg][CH]1CCC2CCCC1O2 (centres undefined)	99.5% (active)	99.2% (active)	99.5% (active)	99% (active)	99.3% (active)	99.5% (active)
CCOC(=O)C1Oc2ccc([N+](=O)[O-])c3c2C1(O)CCC3 (centres undefined)	7.2%	1.3%	5.8%	26.6%	-8.8%	-6.65%
CN(C)c1ccc(N=Nc2cccc(C(=O)[O-])c2)cc1.CN(C)c1ccc(N=Nc2cccc(C(=O)[O-])c2)cc1.NC1CCCCC1N.[Pt+4]	-13.4%	-4.05%	-18.4%	1.2%	-28.1%	36.5%
CNC1(c2ccccc2)CC1	24.9%	-12.2%	0.95%	-60.9%	15.2%	-7.05%
O=CC=O	33.1%	17.6%	24.4%	21.6%	33.9%	28.4%
O=C(C1C(c2ccccc2)N1C1CCCCC1)C1C(c2ccccc2)N1C1CCCCC1 (centres undefined)	6%	17.9%	10.6%	-5.1%	-10.5%	8.7%
O=C1C2CCN(CC2)C1Cc1ccccc1 (centres undefined)	-10.2% and -4.55%	1.95% and 2.95%	-8.7% and 4.4%	-4.3% and -0.15%	-18.3% and -2.8%	-15.4% and 2.95%
N[C@H]1C2C3CC4C5CC(C42)C1(c1ccccc1)C53 (some centres undefined)	-20.4%	-5.25%	-0.05%	-5.2%	-12%	-6%
COc1nc2ccccc2nc1N1CC1	-3.25%	-31%	-15%	6.9%	-24.6%	-1.65%
[O-]c1n[n+](C2CCCCC2)no1	-11.4%	-7.6%	-45.7%	-31.1%	2.4%	-13.4%
O=[N+]([O-])C(CO)C(CO)[N+](=O)[O-] (centres undefined)	-5.95%	-12.4%	-1%	-20.8%	-13%	-17.6%
c1ccc(C[P+]2(c3ccccc3)CCCCC2)cc1	-12.7%	-1.05%	-0.55%	-22.6%	-4.95%	3.1%
Cc1nc([N+](=O)[O-])c([N+](=O)[O-])n1CC(O)CCl (centres undefined)	3.85%	-12.4%	4.2%	14.9%	-28.1%	20.4%
COP(=O)(OC)N1CCCCC1	29%	20.4%	12.7%	12.4%	22%	27.6%
Cc1cccc(C=NCCOCCOCCN=Cc2cccc(C)c2O)c1O.[Ni]	-8.3%	2.65%	-13.6%	1.25%	-19.6%	-14.2%
N[C@H](Cc1ccc2oc3cc(=O)c4ccccc4c-3nc2c1)C(=O)O	20.8%	33.4%	24.7%	15.1%	35.5%	39.2%
CCOC(=O)C(CCc1ccc(N(CCCl)CCCl)cc1)(NC(C)=O)C(=O)OCC	1.5%	-32.6%	8.65%	-4.35%	-16.8%	-39.9%
Cn1cnc([N+](=O)[O-])c1C(=O)O	7.9%	25.1%	20.4%	-13.2%	-17.9%	6.55%
CC(C(O)c1cccnc1)[N+](=O)[O-] (centres undefined)	-21.8%	-4.35%	-23.6%	-10.1%	3.95%	-17.4%
CC[C@H]1CN2CCc3c([nH]c4ccccc34)[C@@H]2C[C@@H]1/C(=C/OC)C(=O)OC (tested in a mixture with another compound)	-23.2%	-25.6%	-24.6%	3.6%	-32.9%	-13.9%
